Compounds without any hit were thinned out: in the full panel of roughly 83,000, 20% have a hit.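 Single-concentration screen, 48 h exposure, 96-well plates. Endpoint: percent growth. Below 10 = active.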 Active and inactive are the calls of the source.

This assay has as its system HL-60(TB) leukemia. As to the kind of experiment: NCI-60 one-dose screen, 48 h (100 = growth as untreated, 0 = no growth, -100 = all killed). The settings on record: 10 µM unless noted.
For `O=C1Nc2cc(-c3ccc(NC(=O)c4cccs4)cc3)ccc2/C1=C/c1ccc[nH]1`, the growth is 90.9% (inactive). Consider `O=C(N1c2ccccc2Sc2ccccc21)n1ccc2cccnc21`, for which the growth is 25.2% (inactive). Regarding `COc1cc(OC(F)(F)F)ccc1C(=O)Nc1sc2c(c1C#N)CCC(=O)C2`, the growth is 38% (inactive). With `O/N=C(\CSc1nnc(-c2c[nH]c3ccccc23)n1-c1ccccc1)c1ccc(Br)cc1` the figure was -36.3% (active). Under `N#Cc1c(-c2cccc(O)c2O)cc(-c2ccc3ccccc3c2)[nH]c1=O` stands 56.6% (inactive); under `CN1C(=O)/C(=C/c2nccs2)SC1=S`, 89% (inactive).

As to `O=C1CCC(N2C(=O)c3cccc(NCCCCCC(=O)N4CCN(c5ccc6nc7c(nc6c5C(F)(F)F)C(=O)c5ncccc5C7=O)CC4)c3C2=O)C(=O)N1` (stereo not drawn), the growth was -25.2% (active). With `O=C(NNC(=S)NCCc1ccccc1)c1ccc(OCc2nc3ccc(Cl)cc3[nH]2)cc1` the figure was 88.9% (inactive); with `Cc1ccc(/C=C/C(=O)c2ccc(S(=O)(=O)NCCNc3nc(Nc4ccc(F)cc4)nc(N(C)C)n3)cc2)cc1`, 13.5% (inactive). Under `CCS(=O)(=O)N1CCCC(C(=O)Nc2nc3ccc(NC(=O)c4ccc(F)c(OC)c4F)cc3s2)C1` (stereo not drawn) stands 53.9% (inactive); under `CC(=O)Nc1ccc(-n2cnc3cc(-c4ccc(NS(C)(=O)=O)cc4)ccc32)cc1`, 59.9% (inactive); under `O=C(/C=C/c1ccc(-c2ccccc2)cc1)c1nc2ccccc2n1Cc1ccc(F)cc1`, 21.1% (inactive). As for `CNS(=O)(=O)N1CCc2c(Br)c3c(c(OC)c2C1CCc1ccccc1)OCO3` (stereo not drawn), the growth is -36.1% (active).

For the origin of these results see PubChem BioAssay (NCI).
